Screening data deposited in PubChem BioAssay by National Center for Advancing Translational Sciences (NCATS).
A selection: hits, their analogues and other compounds. The true share with any hit is near 1.4%.
EPAC1 antag – blocks human EPAC1 exchange factor; EPAC1 GEF assay, Rap1b-BODIPY-GDP exchange fluorescence; AID 720709; Potency, µM (highest dose often 115 µM), for the others: at the top dose activity change, negative = inhibition, usual class: inhibitors; O95398; actives 0.14% (n = 360,000);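 further: potency means the concentration at half of the fitted maximal effect; plate controls were vehicle for no effect and positive control for full effect; nearly all actives have a fitted effect of over 50% in size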
Target sequence (O95398 whole entry, looked up): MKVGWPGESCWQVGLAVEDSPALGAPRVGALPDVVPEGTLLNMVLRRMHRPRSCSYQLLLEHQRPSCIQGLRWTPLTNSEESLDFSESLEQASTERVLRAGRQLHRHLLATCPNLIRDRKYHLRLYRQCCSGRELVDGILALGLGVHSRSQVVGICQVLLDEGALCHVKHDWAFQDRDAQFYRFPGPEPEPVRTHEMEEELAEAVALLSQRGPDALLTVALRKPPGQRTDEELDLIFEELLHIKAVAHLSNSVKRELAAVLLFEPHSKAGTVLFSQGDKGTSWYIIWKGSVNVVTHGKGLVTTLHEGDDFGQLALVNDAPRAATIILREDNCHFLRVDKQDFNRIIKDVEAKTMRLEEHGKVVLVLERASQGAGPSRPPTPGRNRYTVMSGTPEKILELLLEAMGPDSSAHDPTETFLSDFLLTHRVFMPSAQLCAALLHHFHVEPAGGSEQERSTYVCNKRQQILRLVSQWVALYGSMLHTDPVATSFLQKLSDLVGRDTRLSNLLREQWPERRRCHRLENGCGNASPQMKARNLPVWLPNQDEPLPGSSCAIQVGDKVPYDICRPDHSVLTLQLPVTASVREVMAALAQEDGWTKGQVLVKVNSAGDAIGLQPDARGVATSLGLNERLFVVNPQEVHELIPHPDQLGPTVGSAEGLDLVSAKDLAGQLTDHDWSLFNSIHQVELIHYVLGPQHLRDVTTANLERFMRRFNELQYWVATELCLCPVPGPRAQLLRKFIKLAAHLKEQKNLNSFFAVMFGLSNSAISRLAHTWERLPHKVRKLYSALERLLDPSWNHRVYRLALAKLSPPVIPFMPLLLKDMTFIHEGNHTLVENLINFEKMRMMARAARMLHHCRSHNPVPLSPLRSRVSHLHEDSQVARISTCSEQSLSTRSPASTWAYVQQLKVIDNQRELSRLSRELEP
EPAC2 ag – agonists of human EPAC2 (RAPGEF4); Q8WZA2; EPAC2 activation, biochemical qHTS; response scale: 100% = 6.5 mM cAMP response; Potency, µM (doses to about 154 µM), inactives show at the highest dose activation, usual class: activators; actives 0.079% (n = 360,000); further: potency means the concentration at half of the fitted maximal effect; nearly all actives have a fitted effect of over 50% in size
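Setup: EPAC2 100 nM, labeled Rap1B complex 250 nM, free GDP 50 uM. Compound titrations pinned in, brief spin, 5 min room temperature incubation. Kinetic fluorescence read over 30 min, normalized to 6.5 mM cAMP.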
KCNH2 3.1 block – inhibitors of human KCNH2 3.1 potassium channel isoform; U2OS KCNH2 3.1, thallium flux FluxOr; active compounds read low; activity change, % (tested at about 1.8 µM); actives 0.95% (n = 340,000);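 active means maximum activity change below -70%; inconclusive means maximum activity change from -70% to -50%; inactive means maximum activity change above -50%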;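 further: thallium influx rate constant from kinetic fluorescence after stimulation buffer; on the % scale 0 is the no-effect control and ±100 the full control effect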
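Steps: virus added to U2OS suspension (4 h, RT, dark); medium with 10% FBS added, cells plated, 37 C overnight; FluxOr/Red40 loading buffer 45 min RT; stimulation buffer, 2 min kinetic read; rate constant normalized.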
KCNH2 WT inh – KCNH2 (human, wildtype) channel inhibition; Q12809; activity change, % at 1.84 µM; actives 0.37% (n = 340,000); AID 720551; U2OS, BacMam KCNH2, thallium flux FluxOr; active compounds read low;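 active means maximum activity change below -70%; inconclusive means maximum activity change between -70% and -50%; inactive means maximum activity change above -50%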; further: on the % scale 0 is the no-effect control and ±100 the full control effect
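U2OS cells transduced with wild-type KCNH2 virus are loaded with FluxOr dye for 45 min, and thallium flux is measured in kinetic reads before and after stimulation buffer. Rate constants are normalized to DMSO controls.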
EPAC1 agonist – activates human EPAC1 exchange factor. EPAC1 agonist qHTS, biochemical assay; response scale: 100% = response to 6.5 mM cAMP. Potency, µM (doses to about 154 µM), inactives show top-dose activation, actives largely listed as activators. actives 0.073% (n = 360,000). AID 720707; further: potency means the concentration at half of the fitted maximal effect; nearly all actives have a fitted effect of over 60% in size
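Normalized to 6.5 mM cAMP, activity reflects EPAC1-catalysed release of BODIPY-GDP from Rap1B, followed kinetically over 30 min at 480 nm excitation, 540 nm emission. Reaction contained 100 nM EPAC1, 250 nM Rap1B-BODIPY-GDP, 50 uM GDP.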
EPAC2 antagonist – blocks human EPAC2 exchange factor; Q8WZA2; EPAC2 GEF exchange of Rap1B-BODIPY-GDP, fluorescence; Potency, µM (series often up to 114 µM), without a hit: at the top dose activity, negative = inhibition, hits mostly inhibitors; actives 0.18% (n = 360,000); further: potency means the concentration at half of the fitted maximal effect; on the % scale 0 is the no-effect control and ±100 the full control effect; nearly all actives have a fitted effect of over 45% in size
* marks the source's active call; other numbers are inactive results. Unless noted, the call rests on the fitted dose curve; in most records, active means well fitted curve in the direction sought with a large enough effect; inconclusive means small, poorly fitted or top-dose-only effect, or another doubt; inactive means no such curve, though single readings can be large; an effect the other way counts as inactive or inconclusive.

How did Cc1nn(-c2ccccc2)c(Cl)c1/C=C1\SC(=S)N(CCCCCC(=O)O)C1=O do in these assays?
EPAC1 antag: -9%; EPAC2 ag: 6%; KCNH2 3.1 block: -7; KCNH2 WT inh: 1; EPAC1 agonist: 12%; EPAC2 antagonist: 40µM*

What do the screens show for `O=C(O)c1cc(=O)[nH]c2ccccc12`?
EPAC1 antag: 4%; EPAC2 ag: 5%; KCNH2 3.1 block: 1; KCNH2 WT inh: 1; EPAC1 agonist: -16%; EPAC2 antagonist: -6%

Results for CCOC(=O)CC1(C)Oc2cc(Cl)ccc2N1S(=O)(=O)c1ccc(C)cc1 (stereo not given) ?
EPAC1 antag: -5%; EPAC2 ag: 12%; EPAC1 agonist: 13%; EPAC2 antagonist: -17%

Results for O=C1NC[C@H](CCCCN2C[C@H](Cc3ccc(O)cc3)N(CCc3ccccc3)C(=O)C2=O)N(CCC2CCCCC2)C1=O ?
EPAC1 antag: 22%; EPAC2 ag: -6%; EPAC1 agonist: -12%; EPAC2 antagonist: -3%

How did CCN(CC)C1=N/C(=C\c2ccco2)C(=O)N1c1ccccc1 do in these assays?
EPAC1 antag: 13%; EPAC2 ag: 9%; KCNH2 3.1 block: 2; KCNH2 WT inh: -82*; EPAC1 agonist: 17%; EPAC2 antagonist: -11%

How did Fc1ccc(C(CCNCc2ccccn2)c2ccc(Cl)cc2)cc1 (stereo not given) do in these assays?
EPAC1 antag: 2%; EPAC2 ag: -8%; KCNH2 3.1 block: -91*; KCNH2 WT inh: -89*; EPAC1 agonist: -3%; EPAC2 antagonist: -27%

Results for O=C(COC(=O)c1ccc(Cl)nc1)Nc1ccc(S(=O)(=O)N2CCCC2)cc1 ?
EPAC1 antag: -1%; EPAC2 ag: 5%; KCNH2 3.1 block: -9; KCNH2 WT inh: 1; EPAC1 agonist: -3%; EPAC2 antagonist: 9%

How did CCCCNC(=O)COC(=O)c1ccccc1F do in these assays?
EPAC1 antag: 11%; EPAC2 ag: 8%; KCNH2 3.1 block: 9; KCNH2 WT inh: -131*; EPAC1 agonist: 12%; EPAC2 antagonist: 7%

How did Oc1ccc(Nc2nc(-c3ccccc3O)nc3ccccc23)cc1 do in these assays?
EPAC1 antag: 6%; EPAC2 ag: 12%; KCNH2 3.1 block: -118*; KCNH2 WT inh: 13; EPAC1 agonist: -1%; EPAC2 antagonist: 7%

Results for CCCNC(=O)c1ccc(N2CCC3(CC2)CC(c2cccc(Br)c2)=NO3)c(NC(=O)c2cccc(OC)c2)c1 ?
EPAC1 antag: 8%; EPAC2 ag: 2%; KCNH2 3.1 block: -72*; KCNH2 WT inh: -40; EPAC1 agonist: 4%; EPAC2 antagonist: 13%

How did COC(=O)c1cn(CC(=O)Nc2ccc(F)cc2)c2ccccc12 do in these assays?
EPAC1 antag: -14%; EPAC2 ag: 8%; KCNH2 3.1 block: 7; KCNH2 WT inh: 0; EPAC1 agonist: -1%; EPAC2 antagonist: 3%

What do the screens show for `CCN(Cc1ccncc1)C(=O)c1cc(COc2c(F)cccc2F)on1`?
EPAC1 antag: -7%; EPAC2 ag: -2%; KCNH2 3.1 block: 0; KCNH2 WT inh: -3; EPAC1 agonist: 8%; EPAC2 antagonist: -17%

Results for CCOC(=O)C1(Cc2ccc(Cl)cc2)CCN(CCCn2cccn2)CC1 ?
EPAC1 antag: -5%; EPAC2 ag: 3%; KCNH2 3.1 block: -119*; KCNH2 WT inh: -45; EPAC1 agonist: 4%; EPAC2 antagonist: -6%

What do the screens show for `Nc1nonc1-n1nnc(C(=O)N/N=C/c2ccccc2F)c1-c1cccs1`?
EPAC1 antag: -2%; EPAC2 ag: 8%; KCNH2 3.1 block: -18; KCNH2 WT inh: 12; EPAC1 agonist: 0%; EPAC2 antagonist: -6%

Results for CC(C)(C)NC(=O)C(CCc1ccccc1)n1c(=O)c(-c2cc3ccccc3[nH]2)nc2ccccc21 (stereo not given) ?
EPAC1 antag: -13%; EPAC2 ag: -1%; EPAC1 agonist: -8%; EPAC2 antagonist: -8%

What do the screens show for `CCC(C)Sc1cc(-c2nc3cc(C)ccn3c2NC2CCCCC2)ccc1OC` (stereo not given)?
EPAC1 antag: -17%; EPAC2 ag: -1%; KCNH2 3.1 block: -5; KCNH2 WT inh: 38; EPAC1 agonist: -22%; EPAC2 antagonist: -24%

What do the screens show for `O=C(Nc1c(-c2ccc3c(c2)OCO3)[nH][nH]c1=O)c1ccccc1`?
EPAC1 antag: 35µM*; EPAC2 ag: 28%; EPAC1 agonist: -6%; EPAC2 antagonist: inconclusive

Results for Cc1ccc(NC(=O)CN2C(=O)S/C(=C\c3cc(C)n(C)c3C)C2=O)cc1 ?
EPAC1 antag: 8%; EPAC2 ag: 3%; KCNH2 3.1 block: -93*; KCNH2 WT inh: -1; EPAC1 agonist: 18%; EPAC2 antagonist: 9%

How did CC(=O)c1c(OCC(=O)O)ccc2c(C)cc(=O)oc12 do in these assays?
EPAC1 antag: 15%; EPAC2 ag: 3%; KCNH2 3.1 block: -117*; KCNH2 WT inh: 2; EPAC1 agonist: 0%; EPAC2 antagonist: 1%

How did COC(=O)[C@@]1(C(C)C)N=C(c2cc(OC)c(OC)c(OC)c2)[C@]2(O1)C(=O)Nc1ccccc12 do in these assays?
EPAC1 antag: 0%; EPAC2 ag: -5%; EPAC1 agonist: -4%; EPAC2 antagonist: 0%

Results for O=c1[nH]ncc2c3ccccc3n(Cc3cccc(Cl)c3)c12 ?
EPAC1 antag: 98%; EPAC2 ag: inconclusive; KCNH2 3.1 block: -2; KCNH2 WT inh: -9; EPAC1 agonist: 79µM*; EPAC2 antagonist: 101%

What do the screens show for `CN1C2=C(C(=O)CC(C)(C)C2)C(c2cccs2)C2=C1CC(C)(C)CC2=O`?
EPAC1 antag: 10%; EPAC2 ag: 8%; KCNH2 3.1 block: 3; KCNH2 WT inh: -1; EPAC1 agonist: 5%; EPAC2 antagonist: -7%

How did CC1CCN(C2CC(=O)N(c3ccc(Br)cc3Br)C2=O)CC1 (stereo not given) do in these assays?
EPAC1 antag: 4%; EPAC2 ag: -1%; KCNH2 3.1 block: 33; KCNH2 WT inh: -5; EPAC1 agonist: 3%; EPAC2 antagonist: -17%

What do the screens show for `COc1cc2c(cc1OC)C(=O)C(Br)CC2` (stereo not given)?
EPAC1 antag: 45µM*; EPAC2 ag: 11%; KCNH2 3.1 block: -8; KCNH2 WT inh: -5; EPAC1 agonist: -7%; EPAC2 antagonist: 28µM*

Results for C=CCN1C(=O)/C(=C\C=C2\N(C)c3ccccc3C2(C)C)SC1=S ?
EPAC1 antag: 10%; EPAC2 ag: 20%; KCNH2 3.1 block: -40; KCNH2 WT inh: inactive; EPAC1 agonist: 6%; EPAC2 antagonist: 204%
